The structures appear in SMILES notation. Some of the results follow. Values without a mark were called inactive. Activity calls are given as the source filed them. Cut-off read from the data, not from the text of the source: active = activation above about 17%; inactive = the rest.

The target in this test is 5-hydroxytryptamine receptor 5A (Homo sapiens) (UniProt P47898). As to the kind of experiment: HTR5A agonists, retest of hits, confirmation, cell-based, luminescence (AID 504915).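 Note: 0% = cells with vehicle only and 100% = full reference agonist response.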 The conditions noted are these: HTR5A agonist cell assay, at 9.3 µM, stronger effect = higher value.
5-hydroxytryptamine receptor 5A (Homo sapiens), sequence (P47898 whole entry, looked up): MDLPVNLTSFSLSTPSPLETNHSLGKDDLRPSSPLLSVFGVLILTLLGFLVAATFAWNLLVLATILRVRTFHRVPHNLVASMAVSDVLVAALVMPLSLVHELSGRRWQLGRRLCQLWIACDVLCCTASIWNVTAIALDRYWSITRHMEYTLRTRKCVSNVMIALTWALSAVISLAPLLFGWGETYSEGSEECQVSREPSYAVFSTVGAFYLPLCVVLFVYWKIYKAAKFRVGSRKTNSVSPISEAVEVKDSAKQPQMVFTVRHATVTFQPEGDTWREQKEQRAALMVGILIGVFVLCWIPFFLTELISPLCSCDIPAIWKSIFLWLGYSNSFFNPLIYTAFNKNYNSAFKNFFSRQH
`C/C(=N\NC(=O)CNc1cccc2ccccc12)c1ccc(Br)s1`: the activation is 1.77%.

Take `Cc1c(C(=O)OCC(=O)N2CCCC2=O)oc2ccccc12`: the activation was 3.43%.

With `CCCN(CCc1ccccc1)C1CCc2c(O)cccc2C1` (stereo not given), the activation is 37.2% (active).

Consider `CC(=O)N1CCN(c2ccccc2NC(=S)NC(=O)c2cc3ccccc3o2)CC1`, for which the activation is 4.36%.

As to `CN(c1ccccc1)S(=O)(=O)c1cc(C(=O)N2CCN(c3ncccn3)CC2)ccc1Cl`, the activation was -3.34%.

On to `COc1ccc(S(=O)(=O)N2CCN(CC(=O)N3c4ccccc4CC3C)CC2)cc1OC` (stereo not given), for which the activation is 5.85%.

Consider `COC(=O)c1cc(S(=O)(=O)N2CCN(c3cc(C)ccc3C)CC2)c[nH]1`, for which the activation is 0.19%.

In the case of `Cc1ccc(CCC(=O)Nc2ncc(Cc3cc(Cl)ccc3Cl)s2)o1`, the activation was 29.1% (active).

As for `CC(=O)COc1ccc2c(-c3ccccc3)cc(=O)oc2c1`, the activation was 4.18%.

Regarding `CC1CCN(S(=O)(=O)c2nnc(NC(=O)COc3ccccc3F)s2)CC1`, the activation is -0.56%.

Turning to `Cc1c(C(=O)OCC(=O)N(CCC#N)c2ccccc2)oc2c1ccc1ccccc12`, the activation was 61.4% (active).

For `O=C(OC12CC3CC(CC(C3)C1)C2)c1ccc(NCc2cc(O)ccc2O)cc1`, the activation is 7.13%.

As to `O=C(CNCc1ccco1)Nc1cc(S(=O)(=O)N2CCOCC2)ccc1N1CCCC1`, the activation is -0.44%.

As to `CNC(=S)N/N=C/c1ccc(OCc2ccccc2)c(Br)c1`, the activation was 0.4%.

Consider `COc1cccc(OCC(=O)Nc2ccccc2C(N)=O)c1`, for which the activation is 26.9% (active).

As for `CC(C)CC(=O)N/C(N)=N/c1nc2ccccc2s1`, the activation was -0.51%.

On to `COc1c(Cl)cc(C(=O)Nc2ccc(Cl)cn2)cc1Cl`, for which the activation is 4.5%.

Regarding `Cc1ccc(CN2CCN(Cc3ccc(OCCO)cc3)CC2CCO)o1` (stereo not given), the activation was 2.89%.

For the compound `Cc1oc2c(F)c(F)c(F)c(F)c2c1S(=O)(=O)Nc1cccc(C(F)(F)F)c1`, the activation is -4.5%.

Regarding `O=C(CC1Nc2ccccc2NC1=O)Nc1ccccc1` (stereo not given), the activation is 3.07%.

Turning to `CCn1nc(C(=O)OCC(=O)N2c3ccccc3CC2C)c2ccccc2c1=O` (stereo not given), the activation was -1.95%.

In the case of `CC(NC(=O)c1cc(-c2ccccc2)on1)c1ccccc1` (stereo not given), the activation was -0.01%.

Regarding `O=C(c1cccnc1)N(c1cc2sc(=O)oc2c2ccccc12)S(=O)(=O)c1ccccc1`, the activation was 2.35%.

Turning to `Cc1cccc2sc(N(CCCN(C)C)C(=O)CCS(=O)(=O)c3ccccc3)nc12`, the activation is 5.39%.

As for `Cc1ccccc1CN1CCN(CC(=O)NCc2ccccn2)C1=O`, the activation was 3.7%.
